Test results from PubChem BioAssay (Tox21).
Records with an inconclusive call do not appear. Where a structure was tested more than once in an assay, its records may differ in their call. The source made the active and inactive calls. Unless noted, calls follow the shape of the dose curve; as a rule, active = well fitted curve in the direction sought with a large enough effect in the repeat runs; inconclusive = weak or mixed curves; inactive = no such curve, though single readings can be large; an effect the other way counts as inactive or inconclusive.

Experiments:
[1] = molecular target: Retinoic acid receptor RXR-alpha (Homo sapiens) (UniProt P19793); experiment: qHTS assay to identify small molecule agonists of the RXR signaling pathway (AID 1159527; calls by dose curve; also: nearly all actives have a fitted effect of over 35% in size; also: potency is read from the fitted curve at half-maximal effect)
Method in brief: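 Agonist-mode beta-lactamase reporter assay: HEK 293T RXR-alpha-UAS-bla cells treated 16 hr at 37 C with compounds, 9-cis retinoic acid as positive control. LiveBLAzer FRET substrate, 405 nm excitation, 460/530 nm emission.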

[2] = qHTS assay to identify small molecule agonists of the RXR signaling pathway - cell viability counter screen (AID 1159529); also: nearly all actives have a fitted effect of over 50% in size; also: potency is read from the fitted curve at half-maximal effect
Method in brief: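 CellTiter-Glo luminescence gave viability in the wells also read for beta-lactamase. Cells (RXR-alpha-UAS-bla HEK 293T, 2% charcoal-stripped FBS medium) had 5 hr plating, then 16 hr compound exposure at 37 C; tetraoctyl ammonium bromide served as positive control.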

[3] = qHTS assay to identify small molecule antagonists of the retinoid acid receptor (RAR) signaling pathway - cell viability counter screen (AID 1159551); also: nearly all actives have a fitted effect of over 35% in size
Method in brief: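 Cytotoxicity counter screen: ATP content quantified by CellTiter-Glo luminescence in C3RL4 cells treated 6 hr at 37 C with compound and retinol (1 uM final). Cells plated at 1,000/well and cultured overnight before dosing.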

[4] = qHTS assay to identify small molecule antagonists of the retinoic acid receptor (RAR) signaling pathway (AID 1159552; also: nearly all actives have a fitted effect of over 50% in size)
Method in brief: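 Luminescent RARE reporter read-out in C3RL4 cells: 6 hr co-treatment at 37 C of test compounds with retinol at 1 uM final. Cells plated overnight beforehand; luciferase reagent incubated 30 min at room temperature before reading.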

[5] = qHTS assay to identify small molecule agonists of the retinoic acid receptor (RAR) signaling pathway (AID 1159553)
Method in brief: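 Luminescence was measured 30 min after luciferase reagent addition at room temperature. Before that, C3RL4 reporter cells (1,000 per well, plated overnight) were treated with compound for 6 hr at 37 C and 5% CO2.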

[6] = qHTS assay to identify small molecule antagonists of the estrogen related receptor (ERR) signaling pathway from Tox21 library - cell viability counter screen (AID 1224834); also: nearly all actives have a fitted effect of over 30% in size
Method in brief: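 CellTiter-Fluor fluorescence, read after 30 min at 37 C, measures viability of ERR cells. Cells plated at 2,000/well and incubated 6 h before pin-tool compound addition, then exposed 17.5 hours at 37 C.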

[7] = molecular target: Luciferin 4-monooxygenase (Photinus pyralis) (UniProt P08659); experiment: qHTS assay to identify small molecule inhibitors of firefly luciferase (AID 1224835); also: series mostly up to about 120 µM; nearly all actives have a fitted effect of over 25% in size
Method in brief: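 Quantitative HTS format; KM concentrations of both substrates. Purified P. pyralis FLuc activity quantified from luminescence images.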

[8] = qHTS assay to identify small molecule agonists of the constitutive androstane receptor (CAR) signaling pathway - cell viability counter screen (AID 1224836); also: series mostly up to about 92 µM; nearly all actives have a fitted effect of over 45% in size
Method in brief: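 Cell viability multiplexed with the CAR agonist screen: CellTiter-Fluor fluorescence after 23 hr at 37 C. HepG2-CYP2B6-hCAR cells got compounds at 15 concentrations with PK11195 at 0.75 uM final.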

[9] = qHTS assay to identify small molecule antagonists of the constitutive androstane receptor (CAR) signaling pathway - cell viability counter screen (AID 1224837); also: series mostly up to about 92 µM; nearly all actives have a fitted effect of over 45% in size
Method in brief: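 Cytotoxicity counter-screen: CellTiter-Fluor fluorescence after 23 h compound exposure (15-point qHTS) in double-stable HepG2-CYP2B6-hCAR cells, with 50 nM CITCO added.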

[10] = molecular target: Nuclear receptor subfamily 1 group I member 3 (Homo sapiens) (UniProt Q14994); experiment: qHTS assay to identify small molecule antagonists of the constitutive androstane receptor (CAR) signaling pathway (AID 1224838);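 also: HepG2 cells stably expressing hCAR with CYP2B6 luciferase reporter stimulated by CITCO; nearly all actives have a fitted effect of over 40% in size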
Method in brief: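 Antagonism measured as luciferase signal (ONE-Glo, 30 min, room temperature) in CAR-stimulated cells: HepG2-CYP2B6-hCAR double-stable line exposed 24 hr at 37 C to compound in a 15-point series plus 50 nM CITCO.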

[11] = molecular target: Nuclear receptor subfamily 1 group I member 3 (Homo sapiens) (UniProt Q14994); experiment: qHTS assay to identify small molecule agonists of the constitutive androstane receptor (CAR) signaling pathway (AID 1224839);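 also: HepG2 cells stably carrying human CAR and a CYP2B6 luciferase reporter; series mostly up to about 92 µM; nearly all actives have a fitted effect of over 15% in size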
Method in brief: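 Luminescent ONE-Glo read-out after 24 hr, 37 C exposure of double-stable HepG2-CYP2B6-hCAR reporter cells to a 15-point compound series, in the presence of 0.75 uM PK11195 (final).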

[12] = qHTS assay to identify small molecule antagonists of the estrogen related receptor signaling pathway with the pleiotropic PPARgamma coactivator (PGC) from Tox21 10K library - cell viability counter screen (AID 1224840; active = well fitted cell-killing curve with a large enough effect in the repeat runs, not every such curve was filed as active; also: nearly all actives have a fitted effect of over 40% in size)
Method in brief: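 Counter-screen for cytotoxicity: after 17.5 h compound exposure at 37 C, CellTiter-Fluor reagent added to PGC/ERR cells for 30 min and fluorescence read. Cells were seeded at 2,000 per well 6 h before dosing.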

[13] = qHTS assay to identify small molecule antagonists of the estrogen related receptor signaling pathway with the pleiotropic PPARgamma coactivator (PGC) from Tox21 10K library (AID 1224841; call rule not given here; also: series mostly up to about 92 µM; actives are mostly falling curves and most rising ones were filed inactive; nearly all actives have a fitted effect of over 50% in size)
Method in brief: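 Luminescence (One-Glo, 30 min at room temperature) after 18 h compound treatment at 37 C of PGC/ERR reporter cells plated at 2,000 cells/well and settled 6 h beforehand.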

[14] = qHTS assay to identify small molecule agonists of the estrogen related receptor signaling pathway with the pleiotropic PPARgamma coactivator (PGC) from Tox21 10K library (AID 1224842); also: nearly all actives have a fitted effect of over 15% in size
Method in brief: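 PGC/ERR reporter cells (NTP line) were seeded 2,000 per well, rested 6 h at 37 C/5% CO2, then pin-dosed with compounds in DMSO for 18 h at 37 C; luciferase read by One-Glo luminescence after 30 min at room temperature.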

[15] = qHTS assay to identify small molecule agonists of the hypoxia (HIF-1) signaling pathway - cell viability counter screen (AID 1224844; calls by dose curve; also: nearly all actives have a fitted effect of over 50% in size)
Method in brief: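 Cytotoxicity measured by CellTiter-Glo ATP luminescence in the wells also read for beta-lactamase signal. Cells were HRE-bla ME-180 (2,000/well, 0.5% dialyzed FBS), exposed to compounds for 17 h at 37C.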

[16] = qHTS assay to identify small molecule agonists of H2AX (AID 1224845; active = well fitted activation curve with a large enough effect in the signal ratio in the repeat runs, not every such curve was filed as active; the % refers to the signal ratio)
Method in brief: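 Wild-type CHO-K1 cells plated overnight, then exposed 3 hr at 37C to compounds at 15 concentrations (0.76% DMSO). Lysed, then HTRF anti-pH2AX(S139)-cryptate/anti-H2AX-d2 detection after 24 hr at room temperature; emissions 665 and 620 nm.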

[17] = qHTS assay to identify small molecule agonists of the hypoxia (HIF-1) signaling pathway (AID 1224846; active = well fitted activation curve with a large enough effect in the signal ratio in the repeat runs, not every such curve was filed as active; the % refers to the signal ratio)
Method in brief: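 Compounds added to ME-180 cells carrying hypoxia-response-element beta-lactamase reporter (0.5% dialyzed FBS, 5 h preplating), 17 h at 37C; agonist activity detected by CCF4-AM B/G FRET read-out.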

[18] = molecular target: Thyrotropin receptor (Homo sapiens) (UniProt P16473); experiment: qHTS assay to identify small molecule agonists of the thyroid stimulating hormone receptor (TSHR) signaling pathway (AID 1224843; calls by dose curve; also: nearly all actives have a fitted effect of over 45% in size; also: potency is read from the fitted curve at half-maximal effect)
Method in brief: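 Compounds are titrated over 15 concentrations, in triplicate, onto TSHR-HEK293 cells seeded at 800/well. Plates sit 30 min at room temperature before cAMP-d2 and anti-cAMP cryptate are added; signal is read after a further hour.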

Measured: Potency

Luciferin 4-monooxygenase (Photinus pyralis), sequence (P08659 whole entry, looked up): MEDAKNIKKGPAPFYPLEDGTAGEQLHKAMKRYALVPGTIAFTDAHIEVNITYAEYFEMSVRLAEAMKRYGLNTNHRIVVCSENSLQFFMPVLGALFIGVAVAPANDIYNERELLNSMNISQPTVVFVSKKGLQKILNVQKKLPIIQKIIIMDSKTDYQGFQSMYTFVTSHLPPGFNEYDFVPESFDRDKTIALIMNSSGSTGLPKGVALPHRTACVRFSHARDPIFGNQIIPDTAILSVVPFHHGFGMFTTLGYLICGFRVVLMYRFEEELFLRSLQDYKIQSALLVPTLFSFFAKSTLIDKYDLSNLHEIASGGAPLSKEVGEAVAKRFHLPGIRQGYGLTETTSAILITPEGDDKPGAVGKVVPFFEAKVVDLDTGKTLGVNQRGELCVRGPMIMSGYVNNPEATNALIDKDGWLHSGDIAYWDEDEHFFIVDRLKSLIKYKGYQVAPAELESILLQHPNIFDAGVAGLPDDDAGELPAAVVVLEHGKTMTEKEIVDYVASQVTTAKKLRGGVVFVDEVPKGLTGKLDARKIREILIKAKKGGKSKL
Thyrotropin receptor (Homo sapiens), sequence (P16473 whole entry, looked up): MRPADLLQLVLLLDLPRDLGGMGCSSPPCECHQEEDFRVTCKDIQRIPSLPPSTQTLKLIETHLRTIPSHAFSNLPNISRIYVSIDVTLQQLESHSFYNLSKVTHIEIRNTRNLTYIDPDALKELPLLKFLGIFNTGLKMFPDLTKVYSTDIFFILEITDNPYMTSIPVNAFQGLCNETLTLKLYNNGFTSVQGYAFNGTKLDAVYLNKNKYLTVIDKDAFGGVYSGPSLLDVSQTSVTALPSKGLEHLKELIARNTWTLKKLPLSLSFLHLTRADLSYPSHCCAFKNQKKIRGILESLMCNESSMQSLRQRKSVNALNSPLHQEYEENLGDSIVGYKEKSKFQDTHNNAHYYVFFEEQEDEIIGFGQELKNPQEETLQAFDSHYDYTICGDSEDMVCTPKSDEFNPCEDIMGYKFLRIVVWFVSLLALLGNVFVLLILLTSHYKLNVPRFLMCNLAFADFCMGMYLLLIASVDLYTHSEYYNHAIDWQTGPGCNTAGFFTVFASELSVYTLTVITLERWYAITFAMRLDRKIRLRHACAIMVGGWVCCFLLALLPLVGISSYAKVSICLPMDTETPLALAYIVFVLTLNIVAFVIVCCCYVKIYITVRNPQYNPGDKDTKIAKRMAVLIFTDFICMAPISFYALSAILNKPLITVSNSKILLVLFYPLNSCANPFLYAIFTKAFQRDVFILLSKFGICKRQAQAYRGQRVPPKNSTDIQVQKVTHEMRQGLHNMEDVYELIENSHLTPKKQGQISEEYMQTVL
Retinoic acid receptor RXR-alpha (Homo sapiens), sequence (P19793 whole entry, looked up): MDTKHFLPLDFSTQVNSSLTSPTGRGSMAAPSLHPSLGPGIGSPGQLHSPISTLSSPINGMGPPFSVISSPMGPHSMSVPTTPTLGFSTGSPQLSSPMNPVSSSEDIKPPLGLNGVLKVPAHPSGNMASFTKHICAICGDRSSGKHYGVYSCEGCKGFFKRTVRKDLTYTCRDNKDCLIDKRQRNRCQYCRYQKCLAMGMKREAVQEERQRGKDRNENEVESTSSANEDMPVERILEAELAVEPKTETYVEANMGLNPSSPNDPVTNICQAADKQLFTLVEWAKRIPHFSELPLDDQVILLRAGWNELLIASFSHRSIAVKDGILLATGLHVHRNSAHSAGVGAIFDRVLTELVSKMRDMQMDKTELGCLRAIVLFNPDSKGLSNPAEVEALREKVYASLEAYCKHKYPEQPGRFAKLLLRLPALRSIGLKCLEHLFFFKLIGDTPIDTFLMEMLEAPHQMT
Nuclear receptor subfamily 1 group I member 3 (Homo sapiens), sequence (Q14994 whole entry, looked up): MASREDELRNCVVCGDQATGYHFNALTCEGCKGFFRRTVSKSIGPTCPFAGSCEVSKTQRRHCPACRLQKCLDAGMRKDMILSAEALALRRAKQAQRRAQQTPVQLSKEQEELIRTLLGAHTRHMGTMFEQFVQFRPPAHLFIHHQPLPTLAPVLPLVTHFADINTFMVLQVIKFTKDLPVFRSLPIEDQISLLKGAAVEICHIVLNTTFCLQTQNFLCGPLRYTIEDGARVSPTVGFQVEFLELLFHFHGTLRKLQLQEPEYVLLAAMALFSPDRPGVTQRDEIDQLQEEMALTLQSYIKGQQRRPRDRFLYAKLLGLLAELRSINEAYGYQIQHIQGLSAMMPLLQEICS

OC[C@H]1O[C@@](CO)(O[C@H]2O[C@H](CO)[C@@H](O)[C@H](O)[C@H]2O)[C@@H](O)[C@@H]1O
inactive: [1] | [2] | [3] | [4] | [5] | [6] | [7] | [8] | [9] | [10] | [11] | [12] | [13] | [14] | [15] | [16] | [17]

CC1CCC(C(C)C)C(O)C1 (stereo not given)
inactive: [1] | [2] | [3] | [4] | [5] | [6] | [7] | [8] | [9] | [11] | [12] | [18] | [15] | [16] | [17]

O=C(O)CC(C(=O)O)C(CC(=O)O)C(=O)O (stereo not given)
inactive: [1] | [2] | [3] | [4] | [6] | [7] | [8] | [9] | [10] | [11] | [12] | [15] | [16] | [17]
268 nM (active) and inactive: [18]

C=CCNC(N)=S
inactive: [1] | [3] | [4] | [5] | [6] | [7] | [8] | [9] | [10] | [11] | [18] | [15] | [16] | [17]
38 µM (active) and inactive: [2]

O=C(CC(C(=O)OC1CCCCC1)S(=O)(=O)O)OC1CCCCC1 (stereo not given)
inactive: [1] | [2] | [3] | [4] | [5] | [6] | [7] | [8] | [9] | [10] | [11] | [12] | [13] | [14] | [18] | [15] | [16] | [17]

CCCC(C)=O
inactive: [1] | [2] | [3] | [4] | [6] | [7] | [8] | [9] | [11] | [12] | [15] | [16] | [17]

COc1ccc(NC(C)=O)cc1N
inactive: [1] | [2] | [3] | [4] | [6] | [7] | [8] | [9] | [11] | [12] | [18] | [15] | [16] | [17]

O=C=NCCCCCCN=C=O
inactive: [1] | [2] | [3] | [4] | [6] | [7] | [8] | [9] | [11] | [18] | [15] | [16] | [17]

O=c1[nH]c(=O)n([C@H]2CCCO2)cc1F
inactive: [2] | [3] | [4] | [5] | [6] | [7] | [8] | [9] | [11] | [12] | [18] | [15] | [16] | [17]
17.4 µM (active) and inactive: [1]
